Consider one sequence from PMC7862700, “An all-to-all approach to the identification of sequence-specific readers for epigenetic DNA modifications on cytosine”.

Holding throughout (experiment): DAPPL (digital affinity profiling via proximity ligation, sequencing); 10 mM Tris-HCl pH 7.5, 50 mM NaCl, 1 mM DTT, 4% glycerol, room temperature, 30 min; GST-TFs on glutathione beads, 16-mer random dsDNA library, 0.1% formaldehyde crosslink after washing; high values mean tight binding
Holding throughout (details): protein: recombinant; tags: N-terminal GST; dsDNA, one strand shown

Assay [1] concerns the target T1, ELK1 (Homo sapiens, UniProt P19419 1-428).
T1 sequence: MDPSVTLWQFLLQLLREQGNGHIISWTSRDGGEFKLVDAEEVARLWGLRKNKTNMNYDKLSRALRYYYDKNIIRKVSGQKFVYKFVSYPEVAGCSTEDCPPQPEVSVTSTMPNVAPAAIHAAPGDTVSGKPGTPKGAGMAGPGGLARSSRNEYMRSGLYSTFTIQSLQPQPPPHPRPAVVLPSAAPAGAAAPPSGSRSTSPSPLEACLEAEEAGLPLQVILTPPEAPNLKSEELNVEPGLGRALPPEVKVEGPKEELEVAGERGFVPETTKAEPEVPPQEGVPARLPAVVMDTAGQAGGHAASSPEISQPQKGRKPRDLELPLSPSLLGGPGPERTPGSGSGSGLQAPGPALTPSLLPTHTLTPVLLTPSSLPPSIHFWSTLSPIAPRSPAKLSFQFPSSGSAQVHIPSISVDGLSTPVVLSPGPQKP
In short, it runs like this: (§1)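 GST fusions of human transcription factors were expressed in yeast and captured with glutathione beads. Once given DNA barcodes and pooled alongside a tag-only sample, they were incubated for 30 min at room temperature with 200 nmole of a random double-stranded 16-mer DNA library in Tris/NaCl/DTT/glycerol buffer, then washed, crosslinked (0.1% formaldehyde), proximity-ligated, PCR-amplified and sequenced on an Illumina NextSeq500. The binding signal of each hexamer is its read frequency for a factor divided by its frequency for the tag-only sample.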

For assay [2], the target named is T2, GABPA (Homo sapiens, UniProt Q06546 1-454).
T2 sequence: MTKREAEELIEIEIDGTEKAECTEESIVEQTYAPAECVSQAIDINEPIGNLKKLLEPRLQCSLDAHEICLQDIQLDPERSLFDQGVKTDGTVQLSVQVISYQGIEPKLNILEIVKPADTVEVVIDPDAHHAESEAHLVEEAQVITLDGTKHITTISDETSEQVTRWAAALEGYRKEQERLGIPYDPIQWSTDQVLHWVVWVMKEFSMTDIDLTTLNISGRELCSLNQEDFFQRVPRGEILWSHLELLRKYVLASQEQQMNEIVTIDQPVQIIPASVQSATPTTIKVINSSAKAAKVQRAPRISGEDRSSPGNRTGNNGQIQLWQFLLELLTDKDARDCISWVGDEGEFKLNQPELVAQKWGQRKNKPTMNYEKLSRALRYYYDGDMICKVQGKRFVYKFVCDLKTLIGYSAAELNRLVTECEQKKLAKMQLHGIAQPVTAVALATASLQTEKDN
In outline:
as §1

For assay [3], the target named is T3, ERG (Homo sapiens, UniProt P11308 1-479).
T3 sequence: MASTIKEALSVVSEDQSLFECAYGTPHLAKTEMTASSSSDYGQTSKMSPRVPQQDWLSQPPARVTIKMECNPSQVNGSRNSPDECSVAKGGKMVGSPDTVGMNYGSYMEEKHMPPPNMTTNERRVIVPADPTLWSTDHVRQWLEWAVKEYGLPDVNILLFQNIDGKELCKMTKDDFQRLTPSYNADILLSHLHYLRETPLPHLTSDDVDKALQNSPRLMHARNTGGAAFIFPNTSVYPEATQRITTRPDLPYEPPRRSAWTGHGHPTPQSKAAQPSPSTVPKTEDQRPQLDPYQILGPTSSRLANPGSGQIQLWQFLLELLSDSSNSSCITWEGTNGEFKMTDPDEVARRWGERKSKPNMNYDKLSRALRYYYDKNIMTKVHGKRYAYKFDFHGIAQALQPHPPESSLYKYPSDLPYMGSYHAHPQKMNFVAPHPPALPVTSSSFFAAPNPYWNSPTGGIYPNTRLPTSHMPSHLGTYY
In outline: as §1

For assay [4], the target named is T4, FEV (Homo sapiens, UniProt Q99581 1-238).
T4 sequence: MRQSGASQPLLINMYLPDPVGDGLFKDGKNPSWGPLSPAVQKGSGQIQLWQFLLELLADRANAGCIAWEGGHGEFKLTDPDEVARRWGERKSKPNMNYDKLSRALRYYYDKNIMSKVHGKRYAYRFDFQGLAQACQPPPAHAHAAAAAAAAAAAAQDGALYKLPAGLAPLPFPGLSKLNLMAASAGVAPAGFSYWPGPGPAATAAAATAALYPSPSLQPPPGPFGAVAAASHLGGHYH
In outline:
as §1

The target in assay [5] is ETV5 (Homo sapiens, UniProt P41161 1-510). In outline: as §1
In assay [6] the target is ELF4 (Homo sapiens, UniProt Q99607 1-663). In short, it runs like this:
as §1

The target in assay [7] is T5, ELF3 (Homo sapiens, UniProt P78545 1-371).
T5 sequence: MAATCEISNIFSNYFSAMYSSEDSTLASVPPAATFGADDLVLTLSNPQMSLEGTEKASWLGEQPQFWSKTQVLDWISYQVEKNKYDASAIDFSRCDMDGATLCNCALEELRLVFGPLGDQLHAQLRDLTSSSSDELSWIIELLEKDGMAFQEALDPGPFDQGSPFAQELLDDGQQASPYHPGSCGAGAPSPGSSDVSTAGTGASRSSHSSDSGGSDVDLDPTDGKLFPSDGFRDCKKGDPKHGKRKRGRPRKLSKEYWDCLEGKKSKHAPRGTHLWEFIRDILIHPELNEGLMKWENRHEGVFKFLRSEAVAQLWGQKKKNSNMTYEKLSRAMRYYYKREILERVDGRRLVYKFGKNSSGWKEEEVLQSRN
In short, it runs like this:
as §1

Assay [8] concerns the target ETV1 (Homo sapiens, UniProt P50549 1-477). In short, it runs like this:
as §1

Assay [9] addresses T6, ETV3L (Homo sapiens, UniProt Q6ZN32 1-361).
T6 sequence: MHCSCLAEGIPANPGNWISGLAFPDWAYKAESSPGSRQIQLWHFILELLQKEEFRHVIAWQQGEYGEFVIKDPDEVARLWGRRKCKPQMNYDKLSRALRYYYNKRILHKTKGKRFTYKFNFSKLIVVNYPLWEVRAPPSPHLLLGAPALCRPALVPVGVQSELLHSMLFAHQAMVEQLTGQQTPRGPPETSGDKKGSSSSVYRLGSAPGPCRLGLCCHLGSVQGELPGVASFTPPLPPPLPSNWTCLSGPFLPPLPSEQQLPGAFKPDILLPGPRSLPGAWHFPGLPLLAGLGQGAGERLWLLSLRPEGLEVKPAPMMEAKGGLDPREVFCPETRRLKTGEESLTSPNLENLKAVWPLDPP
In outline:
as §1

In assay [10] the target is T7, ETS2 (Homo sapiens, UniProt P15036 1-469).
T7 sequence: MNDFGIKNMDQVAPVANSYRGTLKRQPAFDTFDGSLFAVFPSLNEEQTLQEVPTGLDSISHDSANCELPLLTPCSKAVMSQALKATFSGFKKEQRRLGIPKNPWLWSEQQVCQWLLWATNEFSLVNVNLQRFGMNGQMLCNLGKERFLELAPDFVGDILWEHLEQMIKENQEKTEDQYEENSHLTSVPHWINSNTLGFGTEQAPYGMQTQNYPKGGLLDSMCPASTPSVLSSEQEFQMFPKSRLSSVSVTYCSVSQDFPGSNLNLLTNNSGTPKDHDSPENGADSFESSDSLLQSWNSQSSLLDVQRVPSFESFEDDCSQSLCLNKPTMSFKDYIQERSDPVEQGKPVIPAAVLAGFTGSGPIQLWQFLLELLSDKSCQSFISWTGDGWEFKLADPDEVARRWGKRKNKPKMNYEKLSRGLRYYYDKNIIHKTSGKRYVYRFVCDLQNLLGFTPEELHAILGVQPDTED
In outline:
as §1

The target in assay [11] is T8, SPDEF (Homo sapiens, UniProt O95238 1-335).
T8 sequence: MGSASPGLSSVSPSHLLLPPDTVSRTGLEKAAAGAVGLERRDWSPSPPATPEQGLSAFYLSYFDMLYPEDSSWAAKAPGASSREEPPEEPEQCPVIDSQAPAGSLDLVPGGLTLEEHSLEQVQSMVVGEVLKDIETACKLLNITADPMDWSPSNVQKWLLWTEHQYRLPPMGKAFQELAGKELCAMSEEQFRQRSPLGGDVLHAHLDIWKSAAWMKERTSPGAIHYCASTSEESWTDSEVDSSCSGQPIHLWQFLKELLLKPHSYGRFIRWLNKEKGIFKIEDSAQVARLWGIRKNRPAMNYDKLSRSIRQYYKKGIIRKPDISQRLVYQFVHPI
In short, it runs like this:
as §1

For assay [12], the target named is T9, ETV7 (Homo sapiens, UniProt Q9Y603 1-341).
T9 sequence: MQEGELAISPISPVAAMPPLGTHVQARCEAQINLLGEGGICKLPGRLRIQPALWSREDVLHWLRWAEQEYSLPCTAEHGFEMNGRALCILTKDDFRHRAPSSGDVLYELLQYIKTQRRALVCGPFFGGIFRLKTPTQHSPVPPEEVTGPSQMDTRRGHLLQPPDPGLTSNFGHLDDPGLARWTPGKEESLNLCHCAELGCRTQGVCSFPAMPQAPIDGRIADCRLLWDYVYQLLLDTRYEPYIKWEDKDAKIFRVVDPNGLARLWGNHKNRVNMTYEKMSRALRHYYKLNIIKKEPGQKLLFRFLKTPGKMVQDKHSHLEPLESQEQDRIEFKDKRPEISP
In short, it runs like this:
as §1

Sequence of ETV5 (P41161 whole entry): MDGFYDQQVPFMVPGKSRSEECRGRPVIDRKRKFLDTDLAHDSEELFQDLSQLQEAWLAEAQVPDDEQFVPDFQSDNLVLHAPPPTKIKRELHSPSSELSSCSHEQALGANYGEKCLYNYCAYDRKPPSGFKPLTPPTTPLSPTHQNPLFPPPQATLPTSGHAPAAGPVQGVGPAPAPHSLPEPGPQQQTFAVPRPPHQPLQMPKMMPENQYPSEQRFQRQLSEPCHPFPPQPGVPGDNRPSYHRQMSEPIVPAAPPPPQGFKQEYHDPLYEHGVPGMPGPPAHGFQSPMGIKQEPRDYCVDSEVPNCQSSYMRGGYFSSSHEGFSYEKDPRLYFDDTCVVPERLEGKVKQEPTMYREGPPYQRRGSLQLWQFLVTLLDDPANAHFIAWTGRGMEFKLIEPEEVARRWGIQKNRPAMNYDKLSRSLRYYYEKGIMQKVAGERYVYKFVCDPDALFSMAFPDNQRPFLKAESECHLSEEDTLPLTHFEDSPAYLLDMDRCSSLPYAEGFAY
Sequence of ELF4 (Q99607 whole entry): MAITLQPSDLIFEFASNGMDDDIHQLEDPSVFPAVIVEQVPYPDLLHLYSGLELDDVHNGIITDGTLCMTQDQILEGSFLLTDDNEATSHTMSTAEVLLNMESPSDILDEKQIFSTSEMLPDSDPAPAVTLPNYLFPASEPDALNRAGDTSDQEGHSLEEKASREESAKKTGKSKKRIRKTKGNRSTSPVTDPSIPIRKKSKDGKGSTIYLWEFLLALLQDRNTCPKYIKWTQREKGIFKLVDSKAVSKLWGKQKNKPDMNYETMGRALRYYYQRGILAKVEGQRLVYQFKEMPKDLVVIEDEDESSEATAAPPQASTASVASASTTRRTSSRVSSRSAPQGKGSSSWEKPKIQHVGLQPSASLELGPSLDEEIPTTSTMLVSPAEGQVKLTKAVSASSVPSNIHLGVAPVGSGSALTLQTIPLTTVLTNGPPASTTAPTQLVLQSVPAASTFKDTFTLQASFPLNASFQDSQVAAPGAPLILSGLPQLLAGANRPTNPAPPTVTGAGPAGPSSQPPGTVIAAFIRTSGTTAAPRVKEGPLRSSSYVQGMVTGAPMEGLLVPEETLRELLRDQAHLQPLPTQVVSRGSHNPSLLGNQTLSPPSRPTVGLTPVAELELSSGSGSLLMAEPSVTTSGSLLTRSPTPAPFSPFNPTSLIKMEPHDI
Sequence of ETV1 (P50549 whole entry): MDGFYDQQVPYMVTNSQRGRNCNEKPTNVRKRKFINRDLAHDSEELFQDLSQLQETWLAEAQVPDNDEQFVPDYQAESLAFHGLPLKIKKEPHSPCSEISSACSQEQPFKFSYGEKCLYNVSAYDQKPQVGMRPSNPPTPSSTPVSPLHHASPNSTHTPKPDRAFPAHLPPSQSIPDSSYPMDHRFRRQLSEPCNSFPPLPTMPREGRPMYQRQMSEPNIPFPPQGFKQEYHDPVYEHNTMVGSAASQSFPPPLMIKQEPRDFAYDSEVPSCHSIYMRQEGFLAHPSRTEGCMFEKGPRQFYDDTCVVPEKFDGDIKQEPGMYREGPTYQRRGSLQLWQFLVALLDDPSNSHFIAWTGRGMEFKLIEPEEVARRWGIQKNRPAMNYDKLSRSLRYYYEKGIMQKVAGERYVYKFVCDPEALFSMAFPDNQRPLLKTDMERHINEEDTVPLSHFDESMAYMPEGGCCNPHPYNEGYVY

As for CAGCAT, the binding signal in [1] was 1 fold enrichment (6-mer frequency, TF over GST control); in assay [2], 1.03 fold enrichment (6-mer frequency, TF over GST control); in assay [3], 1.03 fold enrichment (6-mer frequency, TF over GST control); in [4], 1.04 fold enrichment (6-mer frequency, TF over GST control); in assay [5], 1.04 fold enrichment (6-mer frequency, TF over GST control); in assay [6], 1.05 fold enrichment (6-mer frequency, TF over GST control). Also, the binding signal in assay [7] is 1.07 fold enrichment (6-mer frequency, TF over GST control); in assay [8], 1.06 fold enrichment (6-mer frequency, TF over GST control); in assay [9], 1.03 fold enrichment (6-mer frequency, TF over GST control); in [10], 1.03 fold enrichment (6-mer frequency, TF over GST control); in [11], 1.05 fold enrichment (6-mer frequency, TF over GST control); in [12] it was 1.01 fold enrichment (6-mer frequency, TF over GST control).
